This is a sample that favours compounds with a hit; in the whole collection about 27% have one here.
sEH activator: activators of human soluble epoxide hydrolase | activation, % at 2 µM | purified human sEH enzymatic activity, activator screen | P34913 | 91,000 tested, 0.04% active | AID 717; in the data active = activation above about 37%
CYP2C19 act: activators of human cytochrome P450 2C19 | P33261 | recombinant CYP2C19, luciferin-H EGE luminescence; stronger effect = higher value; 0 = fully inhibited enzyme, 1 = untreated enzyme | activation factor at 5 µM | 96,000 tested, under 10 active | AID 1025;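 active = activation factor of at least 2 at 5 µM in the primary screen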;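 also: 0 = wells with 2.5 mM tranylcypromine and 1 = vehicle-only wells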
Target sequence (P33261 whole entry, looked up): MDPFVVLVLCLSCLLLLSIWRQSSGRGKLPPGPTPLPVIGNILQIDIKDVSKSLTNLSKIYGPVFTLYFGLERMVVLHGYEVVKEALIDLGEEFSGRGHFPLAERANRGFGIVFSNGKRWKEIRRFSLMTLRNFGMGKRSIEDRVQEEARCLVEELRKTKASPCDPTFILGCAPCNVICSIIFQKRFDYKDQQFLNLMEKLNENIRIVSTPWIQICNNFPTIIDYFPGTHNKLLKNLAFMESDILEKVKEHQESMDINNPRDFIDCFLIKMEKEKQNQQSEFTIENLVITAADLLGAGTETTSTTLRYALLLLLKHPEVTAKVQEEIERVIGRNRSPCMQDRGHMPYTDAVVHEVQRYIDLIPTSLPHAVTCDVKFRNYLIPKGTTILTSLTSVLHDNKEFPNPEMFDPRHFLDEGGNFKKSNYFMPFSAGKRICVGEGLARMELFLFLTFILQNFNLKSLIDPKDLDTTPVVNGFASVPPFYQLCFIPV
CYP2C9 act: increases human cytochrome P450 2C9 activity; activation factor at 5 µM; AID 1024; P11712; recombinant CYP2C9, luciferin-H conversion, luminescence; stronger effect = higher value; factor 1 = untreated enzyme, 0 = blocked; 96,000 tested, 1.4% active;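 active = activation factor of 2 or more for CYP2C9 at a 5 µM dose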;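 also: 0 = sulfaphenazole-blocked wells and 1 = vehicle-only wells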
CYP2C19 inhib: human CYP2C19 inhibition. AID 778. CYP2C19 Supersomes, luciferin-H EGE luminescence, 30 min. P33261. 96,000 tested, 21% active. inhibition, % at 5 µM;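 active = CYP2C19 inhibition above a set limit at 5 µM in the primary screen, cut at about 50% in these data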;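 also: plate controls were negative control wells for no effect and 2.5 mM tranylcypromine positive control for full effect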
sEH inh: soluble epoxide hydrolase (human) inhibition; P34913; recombinant human sEH enzymatic activity assay; inhibition, % at 2 µM; 91,000 tested, 0.34% active; AID 707; in the data active = inhibition above about 80%
CYP2C9 inhib: inhibitors of human CYP2C9; P11712; CYP2C9 Supersomes, luciferin-H conversion, luminescence; inhibition, % at 5 µM; 96,000 tested, 20% active; AID 777;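 active = blocking of liver enzyme CYP2C9 beyond about 50% at 5 µM, limit read from the data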
The depositor's hits bear a star; x = no result shown.

SMILES | sEH activator | CYP2C19 act | CYP2C9 act | CYP2C19 inhib | sEH inh | CYP2C9 inhib
OC(COc1ccc2ccccc2c1Br)Cn1ccnc1 (stereo unspecified) | -2.7 | 0 | 0 | 99.4* | 6.8 | 96.0*
Cn1c(CS(=O)Cc2c(Cl)cccc2Cl)nnc1SCc1c(Cl)cccc1Cl (stereo unspecified) | -15.9 | 0.4 | 0.7 | 55.3* | 17.4 | 33.5
Cn1c(=O)n(Cc2ccccc2)c(=O)c2c1nc1n2CCCN1CCc1ccccc1 | 1.8 | 0.4 | 0.7 | 57.8* | -1.3 | 33.1
CC(=O)Nc1ccc(S(=O)(=O)/N=C2\SCCN2S(=O)(=O)c2ccc(NC(C)=O)cc2)cc1 | -0.7 | x | x | x | -1.0 | x
CCOC(=O)Cc1csc(SCC(=O)Nc2sc3c(c2C(N)=O)CCC3)n1 | x | 0.7 | 0.5 | 33.6 | x | 50.3*
Cc1c(Br)ccc(NC(=O)CCN2C(=O)C3C4CCC(C4)C3C2=O)c1C (stereo unspecified) | -66.5 | 0.8 | 1.7 | 24.8 | 66.6 | -73.9
CCOC(=O)N1CCN(C(=O)c2nc3ccccc3s2)CC1 | 3.2 | 0.8 | 1 | 15.9 | 0.1 | 3.5
O=c1c(-c2ccccc2)n[nH]c2ccccc12 | 9.9 | 0.8 | 0.7 | 22.0 | -9.7 | 30.8
O=C(CN(Cc1cccs1)C(=O)CNS(=O)(=O)c1ccc(Cl)cc1)NCc1ccco1 | 7.6 | 0.6 | 0.7 | 37.6 | -5.5 | 28.3
O=C1CC(SCc2nc3ccccc3[nH]2)C(=O)N1c1cccc(F)c1 (stereo unspecified) | 11.1 | 0.2 | 0.3 | 81.1* | -6.5 | 71.0*
Cc1ccc(C(=O)Nc2ccc(CC(=O)O)cc2)o1 | -2.5 | 0.9 | 1 | 8.3 | 2.5 | -0.5
C=CCOC(=O)C1=C(C)NC(SCC(=O)OCC)=C(C#N)C1c1ccc(O)c(OC)c1 (stereo unspecified) | x | 0 | 0 | 99.1* | x | 100.2*
CC1=NN(S(=O)(=O)c2ccc(F)cc2)C(=O)c2ccccc2O1 | -7.0 | 0.7 | 1 | 29.1 | 6.0 | 3.5
COC(=O)c1cc(=O)n(CCc2ccccc2)c(=Nc2ccc(F)cc2)s1 | -5.1 | 1 | 0.6 | -1.0 | 6.7 | 39.5
C/C(=N\NC(=O)c1c(Cl)c(C)nn1C)c1cccc(NC(=O)COc2ccc(Cl)cc2)c1 | 10.1 | 0.7 | 0.6 | 34.5 | -8.5 | 40.5
CCC1(CC)C(=O)C(C)(C)C(=O)OC1c1cccs1 (stereo unspecified) | -2.5 | 0 | 0.6 | 96.2* | 4.9 | 43.9
O=C(c1ccco1)N1CCN(C(=O)c2cc(-c3ccccn3)nc3ccc(Cl)cc23)CC1 | -0.6 | 0.5 | 0.1 | 53.2* | 1.9 | 88.5*
N#CC1=C2SCN(Cc3ccco3)CN2C(=O)CC1c1ccc(Cl)cc1 (stereo unspecified) | -10.1 | 0.4 | 0.3 | 61.3* | 11.5 | 70.2*
COc1ccc(Nc2ncnc3c2cnn3Cc2ccccc2)cc1OC | -1.9 | 0.2 | 0.3 | 84.4* | 0.5 | 73.0*
CCCCCC(=O)N/N=C(\C)c1ccccn1 | -4.9 | 0.4 | 0.9 | 57.1* | 5.3 | 8.9
CCN(CCCNC(=O)CCCn1c(=O)[nH]c2ccccc2c1=O)c1cccc(C)c1 | -36.2 | 0.5 | 0.4 | 48.5 | 36.9 | 61.6*
CCOC(=O)CSC1=C(C#N)C(c2ccccc2C)C2=C(CCCC2=O)N1 (stereo unspecified) | -4.8 | 0.5 | 0.2 | 50.4* | 4.1 | 78.6*
CC(C)OCCCN1C(=O)c2ccccc2C1C(=O)NC1CCCCC1 (stereo unspecified) | -9.5 | 1.1 | 1 | -7.1 | 8.4 | 0.6
Cc1csc(SCC(=O)Nc2cc(C(C)(C)C)nn2-c2ccccc2)n1 | x | 0.3 | 0.2 | 70.8* | x | 79.8*
CCCCC(CC)C(=O)NCCc1ccc(S(N)(=O)=O)cc1 (stereo unspecified) | -9.1 | 0.9 | 0.4 | 9.3 | 7.2 | 58.9*
SMILES | sEH activator | CYP2C19 act | CYP2C9 act | CYP2C19 inhib | sEH inh | CYP2C9 inhib
Nc1nc2ccc(N3CCOCC3)cc2s1 | -8.3 | 0.9 | 0.9 | 11.1 | 7.0 | 8.3
COC(=O)C1=C(C)OC(N)=C(C#N)C1c1ccccc1F (stereo unspecified) | -8.7 | 0.4 | 0.8 | 64.4* | 8.2 | 16.3
CCCc1nc(SCC(=O)N2CCc3ccccc32)c2c(C)c(C)sc2n1 | -4.5 | 0.8 | 0.2 | 21.9 | 6.7 | 80.3*
CCC(C)c1c(O)nc(SCC(=O)Nc2ccccc2)[nH]c1=O (stereo unspecified) | 9.9 | 0.3 | 0.2 | 73.3* | -11.8 | 75.8*
CCOC(=O)C(C)Oc1ccsc1C(=O)OC (stereo unspecified) | 1.4 | 1 | 0.9 | 2.4 | -0.3 | 14.4
CCOC(=O)N1CCN(c2ncnc3c2[nH]c2ccc(OC)cc23)CC1 | 4.0 | 0.4 | 0.6 | 56.0* | -1.2 | 38.7
CCn1c(-c2ccc(-c3ccccc3)cc2)c[nH]c1=S | -9.1 | 0.2 | 0.8 | 81.3* | 10.4 | 19.2
CC(C)(C)NC(=O)c1ccc(NC(=O)C2COc3ccccc3O2)cc1 (stereo unspecified) | x | 0.6 | 0.8 | 36.9 | x | 25.0
Cc1nc2nc(C)c(CCC(=O)Nc3ccc4c(c3)OCO4)c(C)n2n1 | 3.8 | 1.1 | 1 | -6.5 | -2.1 | 4.2
Cc1cccc(OCCn2c(NC(=O)c3ccco3)nc3ccccc32)c1 | 3.9 | 0.9 | 1 | 8.9 | -1.8 | 4.7
COCCOC(=O)c1[nH]c2c(c1C)C(=O)C(C(=O)OC)C(C)C2 (stereo unspecified) | x | 0.8 | 0.8 | 17.6 | x | 18.4
CCS(=O)(=O)n1nc(-c2ccc(Cl)cc2)nc1N | x | 0.5 | 0.9 | 53.3* | x | 8.4
c1ccc(-c2ccccc2-c2nc(-c3ccncc3)no2)cc1 | 4.9 | 0.1 | 0.3 | 90.9* | -5.6 | 73.6*
O=C(NC1CCCCC1)c1cc(-c2ccco2)on1 | x | 1 | 2.8* | -0.1 | x | -176.4
CCN(CC)CCN=C1CCCc2ccccc2N1 | -9.6 | 1 | 0.9 | 4.7 | 10.1 | 9.0
CC(C)(C)OC(=O)Cn1c(=O)cnc2ccccc21 | 0.4 | 0.7 | 1.1 | 34.3 | 1.0 | -9.7
CCOc1ccc2nc(NC(=O)Cn3cnc4c3c(=O)n(C)c(=O)n4C)sc2c1 | x | 0.3 | 0.9 | 69.1* | x | 14.8
COc1ccc(NC(=O)CCC(=O)OC(C(=O)c2ccccc2)c2ccccc2)cc1 (stereo unspecified) | 0.1 | 0.8 | 1 | 24.7 | -0.2 | -0.3
COC(=O)c1cc(OC)c(OC)cc1NC(=O)CN1CCCCC1 | 4.5 | 1 | 1 | 4.2 | -4.4 | -1.6
Cc1csc(SCC(=O)Nc2ccccn2)n1 | -9.3 | 0.7 | 1 | 33.0 | 7.0 | 0.9
COc1cccc(-c2nc(CS(=O)CC(=O)NCc3ccccc3)c(C)o2)c1 (stereo unspecified) | x | 0.5 | 0.4 | 54.4* | x | 57.8*
Cc1cc(Cl)ccc1OCC(=O)OC(C)C(=O)N(C)C (stereo unspecified) | 6.4 | 0.3 | 0.8 | 69.3* | -7.7 | 24.1
Cc1cc2ncn(-c3ncnc4sc5c(c34)CCCC5)c2cc1C | -3.5 | 0.2 | 0.3 | 82.8* | 3.3 | 65.9*
O=C(CNS(=O)(=O)c1cccs1)N1CCc2ccccc2C1 | 10.6 | 0.5 | 1.1 | 53.2* | -10.5 | -13.0
CN(CC(=O)Nc1sccc1C#N)C1CCCCC1 | -3.0 | x | x | x | 1.4 | x

Screening data deposited in PubChem BioAssay by several laboratories.
